# Assay results published in PubChem BioAssay.
# A number with no mark means an inactive call. Results filed as inconclusive are left out. The source made the active and inactive calls.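 The calls were made as follows, unless noted: active = cell viability at or below a set limit in both duplicate runs, the limit being the all-compound median minus 4 SD (cut at about 23% in these data, passing the limit was not always enough); inconclusive = no clear call, values can overlap the other calls; inactive = the rest.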
# Assay: doxorubicin toxicity protection in MRP-1 cells – H69AR cells, CellTiter-Glo, duplicate, MRP-1 activator project, pilot screen (AID 807;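 active = viability increase at or above a cutoff of the median across tested compounds plus 3 SD, cut at about 8.5% in these data, passing the limit was not always enough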;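 also: compound pretreatment 18-22 h then 72 h combined with doxorubicin; 0% = doxorubicin alone and 100% = vehicle without doxorubicin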)
# Conditions: H69AR viability with doxorubicin, CellTiter-Glo luminescence; at 10 µM; hits give high values
row,SMILES,viability increase
1,CCOc1ccc(N(CC(=O)N2CCN(c3ccccc3)CC2)S(=O)(=O)c2c(C)noc2C)cc1,-5.76%
2,CC1(C)CC(N2CCN(c3ccccc3)CC2)=CC(=[N+]2CCCC2)C1,-3.22%
3,O=C(Cn1cnc2c(cnn2-c2ccc(F)cc2)c1=O)NCCc1ccccc1,1.69%
4,Cc1nnc(Nc2ccc3c(c2)OCO3)c2ccccc12,-3.25%
5,O=C(O)CC1C(=O)NCCN1CCCc1ccccc1 (stereo not drawn),-0.23%
6,O=C(CN1CCCCC1)Nc1nnc(-c2ccccc2)s1,1.16%
7,COc1ccc(N2C(=O)C3CCCN3C2c2ccc(Cl)cc2)cc1 (stereo not drawn),-2.6%
8,CCOC(=O)c1cnc2c(C)cccc2c1NCc1ccco1,-4.61%
9,COc1ccc(OC)c(-n2c(SCC(=O)Nc3cc(C)on3)nnc2-c2c[nH]c3ccccc23)c1,-2.74%

# Assay: viability of HCT116 without oncogenic beta-catenin – human colon tumor cells, pilot screen (AID 823);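 also: 0% = wells killed by 20 µM Hyamine and 100% = untreated DMSO cell wells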
# Conditions: HCT116 beta-catenin knockout viability, CellTiter-Glo, 60 h; at 10 µM; hits give low values
row,SMILES,viability
1,c1ccc(Cn2nnc3c(N4CCOCC4)ncnc32)cc1,92.7%
2,CCN(CC)S(=O)(=O)c1ccc(-c2nnco2)cc1,100%
3,Cc1ccc2nc(NC(=O)CCNS(=O)(=O)c3cccs3)sc2c1,87%
4,Cn1c(=O)c2c(SCc3cccnc3)nc(CC(C)(C)C)nc2n(C)c1=O,87.2%
5,Cc1c(Nc2nc3ccccc3nc2N2CCN(c3ccccc3)CC2)c(=O)n(-c2ccccc2)n1C,69%
6,CC(C)N(Cc1nc(-c2ccc(Cl)cc2)no1)C(=O)CCCN1C(=O)c2ccccc2C1=O,104%
7,COc1ccc(-c2nc(CSCC(=O)N3CCC(C(N)=O)CC3)c(C)o2)cc1OC,106%
8,COc1ccc(N(CC(=O)NCc2cccnc2)S(=O)(=O)c2c(C)nn(C)c2C)cc1,98.5%
9,O=C(NC1CCCCC1)C1CC(=O)N(c2ccc(Cl)cc2)C1 (stereo not drawn),95.5%
10,COc1cc(C(=O)NCc2ccco2)c(Br)c(OC)c1OC,98.3%
11,COC(=O)C1C(O)=C(C(C)=N)C(=O)CC1(C)C (stereo not drawn),98.1%
12,Cn1c(SCC(=O)Nc2ccccc2F)nnc1-c1cccnc1,100%
13,O=C(CCCC(=O)NCC1CCCO1)NCC1CCCO1 (stereo not drawn),101%
14,O=c1[nH]c(NCCCO)nc2c1C1(CCCC1)Cc1ccccc1-2,97.1%
15,Fc1ccc(Cc2nnc(-c3cccs3)o2)cc1,104%
16,Cc1ccc(Cn2nnc3c(=O)n(Cc4ccccc4C)cnc32)cc1,92.7%
17,COCCOC(=O)C1=C(C)NC2=C(C(=O)CCC2)C1c1ccc(N(C)C)cc1 (stereo not drawn),98.6%

row,SMILES,viability
1,COc1ccc(C2C(C(N)=O)=C(C)Nc3nc(-c4ccccc4Cl)nn32)c(OC)c1 (stereo not drawn),93.9%
2,CC(=O)N1CCc2cc(C(=O)CN3CCC(C)CC3)ccc21,104%
3,COc1cccc(OCC(=O)N(Cc2nc(-c3ccc(Cl)cc3)no2)C(C)C)c1,91%
4,CCn1c(-c2cc(OC)ccc2OC)csc1=Nc1c(C)n(C)n(-c2ccccc2)c1=O,93.8%
5,NC(=O)SCC(=O)Nc1ccc(Cl)c(Cl)c1,38%
6,O=C(NCC1CCCO1)C1CC(=O)N(c2ccc(F)c(Cl)c2)C1 (stereo not drawn),86.7%
7,COc1cc(CO)cc(Br)c1OCC(=O)O,102%
8,Cn1c(CNC(=O)C(C)(C)C)nc2ccccc21,101%
9,CCN(CC)c1cccc(OC2=NS(=O)(=O)c3ccccc32)c1,99.1%
10,CC(CNC(=O)C1CCCCC1)NC(=O)C1CCCCC1 (stereo not drawn),89.6%
11,COc1ccc(-c2nc(CSCC(=O)N3CCN(C4CCCCC4)CC3)c(C)o2)cc1OC,87.8%
12,Cc1ccc(NS(=O)(=O)c2ccc3c(c2)oc(=O)n3C)cc1F,89.1%
13,Cc1c(C(=O)NCC2CCCO2)oc2ccc(S(=O)(=O)N3CCCCC3)cc12 (stereo not drawn),89.9%
14,COc1cccc(N2CCN(C(=O)CN(C)S(=O)(=O)c3ccc4c(c3)CCC(=O)N4)CC2)c1,87.6%
15,CCOc1ccc(N(CC(=O)N2CCN(c3ccccc3)CC2)S(=O)(=O)c2c(C)noc2C)cc1,76.4%
16,CC1(C)CC(N2CCN(c3ccccc3)CC2)=CC(=[N+]2CCCC2)C1,18.1% (active)
17,O=C(Cn1cnc2c(cnn2-c2ccc(F)cc2)c1=O)NCCc1ccccc1,97.6%
